# Inconclusive results are not listed. Unmarked numbers belong to inactive results. Active and inactive are the calls of the source. Unless noted, calls come from the whole dose curve; as a rule, active = well fitted curve in the direction sought with a large enough effect in the repeat runs; inconclusive = weak or mixed curves; inactive = no such curve, though single readings can be large; an effect the other way counts as inactive or inconclusive.
# Assay: qHTS assay to identify small molecule agonists of the progesterone receptor (PR) signaling pathway - cell viability counter screen (AID 1346799; calls by dose curve; note: nearly all actives have a fitted effect of over 45% in size)
# Conditions: PR-UAS-bla HEK293T viability, CellTiter-Glo luminescence, 16 h; series mostly up to 92.4 µM
# In short: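 Luminescence from CellTiter-Glo, added after the beta-lactamase FRET read in the same wells, gave cytotoxicity in PR-UAS-bla HEK293T cells treated with compounds for 16 hr at 37C.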
# % is set by controls: 0 for no effect and ±100 for the full control effect.
SMILES,outcome,"activity change, negative = cytotoxicity"
COc1cc2c(cc1OC)CN(C(=O)[C@H](C)N[C@@H](CCc1ccccc1)C(=O)O)[C@H](C(=O)O)C2,inactive,
O=C(Cn1ccnc1[N+](=O)[O-])NCc1ccccc1,inactive,
COC(=O)/C=C\C(=O)O,inactive,
CCCCOC(=O)C(C)O (stereo unspecified),inactive,
N#CCC(=O)NN,inactive,
Cc1cc(C)c(C(=O)O)c(C)c1,inactive,
CCOc1cccc(N)c1,inactive,
O=C(CCCl)NCCc1ccccc1,inactive,
CC(=O)C1C(=O)C=C(C)OC1=O (stereo unspecified),inactive,
CCOc1ccccc1OCC1CNCCO1 (stereo unspecified),inactive,
CC1(C)O[C@H]2CC(=O)OC[C@]23[C@H]2CC[C@@]4(C)[C@H](c5ccoc5)OC(=O)[C@H]5O[C@]54[C@]2(C)C(=O)C[C@@H]13,inactive,
CCO[Si](CC)(OCC)OCC,inactive,
CC(=O)CCc1ccc(OC(C)=O)cc1,inactive,
CCCCCCC1(C)CCC(=O)O1 (stereo unspecified),inactive,
O=C(O)[C@H](O)c1ccccc1,inactive,
C=CC/C=C/C,inactive,
CCC(C)C(=O)OCCc1ccccc1 (stereo unspecified),inactive,
COP(=O)(O)OP(=O)(O)OC,inactive,
O=C(O)c1cc2ccccc2nc1C(=O)O,inactive,

SMILES,outcome,"activity change, negative = cytotoxicity"
COc1cc(/C=C/C(N)=O)cc(OC)c1OC,inactive,
COC(=O)c1cc(Cl)cc(Cl)c1,inactive,
O=C1c2ccccc2C(=O)c2cc(Cl)ccc21,,13.3% [at 8.39 µM]
CO[C@@]1(NC(=O)Cc2cccs2)C(=O)N2C(C(=O)O)=C(COC(N)=O)CS[C@@H]21,inactive,
C[C@H]1[C@@H](c2ccccc2)NC(=O)N1C,inactive,
CC/C=C\CCOC(=O)c1ccccc1O,inactive,
Cc1ccccc1C(N)=O,inactive,
OC1OCCOC1O (stereo unspecified),inactive,
C/C=C(\C)C(C)=O,inactive,
COC(=O)c1ccccc1C(=O)O,inactive,
CC(C)c1ccc(C=O)cc1,inactive,
CCC/C=C(\C=O)CC,inactive,
CSc1cnccn1,inactive,
CCOC(=O)CC1(C)OCC(C)O1 (stereo unspecified),inactive,
CC(=O)CC(=O)OC(C)(C)C,inactive,
Cc1c(NC(=O)c2cccnc2)c(=O)n(-c2ccccc2)n1C,inactive,
c1ccc(-c2nn[nH]n2)cc1,inactive,
CCCCCCCCCCOC(C)=O,inactive,

# Assay: qHTS assay to identify small molecule antagonists of the TGF-beta/Smad signaling pathway - cell viability counter screen (AID 1346824); note: nearly all actives have a fitted effect of over 50% in size
# Conditions: SBE-bla HEK293T viability, CellTiter-Glo luminescence; series mostly up to 76.8 µM
# In short: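 SBE-bla HEK 293T cells were plated overnight at 37 C, then given compounds in DMSO plus TGF-beta1 (added as 0.25 ng/mL solution) for 5 hr. After the bla read, CellTiter-Glo was added to the same wells and luminescence read after 30 min at room temperature.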
SMILES,outcome,"viability change, negative = cytotoxic"
COc1cc2c(cc1OC)CN(C(=O)[C@H](C)N[C@@H](CCc1ccccc1)C(=O)O)[C@H](C(=O)O)C2,inactive,
O=C(Cn1ccnc1[N+](=O)[O-])NCc1ccccc1,inactive,
COC(=O)/C=C\C(=O)O,inactive,
CCCCOC(=O)C(C)O (stereo unspecified),inactive,
N#CCC(=O)NN,inactive,
Cc1cc(C)c(C(=O)O)c(C)c1,inactive,
CCOc1cccc(N)c1,inactive,
O=C(CCCl)NCCc1ccccc1,inactive,
CC(=O)C1C(=O)C=C(C)OC1=O (stereo unspecified),inactive,
CCOc1ccccc1OCC1CNCCO1 (stereo unspecified),inactive,
CC1(C)O[C@H]2CC(=O)OC[C@]23[C@H]2CC[C@@]4(C)[C@H](c5ccoc5)OC(=O)[C@H]5O[C@]54[C@]2(C)C(=O)C[C@@H]13,inactive,
CCO[Si](CC)(OCC)OCC,inactive,
CC(=O)CCc1ccc(OC(C)=O)cc1,inactive,
CCCCCCC1(C)CCC(=O)O1 (stereo unspecified),inactive,
O=C(O)[C@H](O)c1ccccc1,inactive,
C=CC/C=C/C,inactive,
CCC(C)C(=O)OCCc1ccccc1 (stereo unspecified),inactive,
COP(=O)(O)OP(=O)(O)OC,inactive,
O=C(O)c1cc2ccccc2nc1C(=O)O,inactive,

SMILES,outcome,"viability change, negative = cytotoxic"
COc1cc(/C=C/C(N)=O)cc(OC)c1OC,inactive,
COC(=O)c1cc(Cl)cc(Cl)c1,inactive,
O=C1c2ccccc2C(=O)c2cc(Cl)ccc21,,-4.61% [at 6.97 µM]
CO[C@@]1(NC(=O)Cc2cccs2)C(=O)N2C(C(=O)O)=C(COC(N)=O)CS[C@@H]21,inactive,
C[C@H]1[C@@H](c2ccccc2)NC(=O)N1C,inactive,
CC/C=C\CCOC(=O)c1ccccc1O,inactive,
Cc1ccccc1C(N)=O,inactive,
OC1OCCOC1O (stereo unspecified),inactive,
C/C=C(\C)C(C)=O,inactive,
COC(=O)c1ccccc1C(=O)O,inactive,
CC(C)c1ccc(C=O)cc1,inactive,
CCC/C=C(\C=O)CC,inactive,
CSc1cnccn1,inactive,
CCOC(=O)CC1(C)OCC(C)O1 (stereo unspecified),inactive,
CC(=O)CC(=O)OC(C)(C)C,inactive,
Cc1c(NC(=O)c2cccnc2)c(=O)n(-c2ccccc2)n1C,inactive,
c1ccc(-c2nn[nH]n2)cc1,inactive,
CCCCCCCCCCOC(C)=O,inactive,

# Assay: qHTS assay to identify small molecule agonists of the TGF-beta/Smad signaling pathway - cell viability counter screen (AID 1346829); note: top concentration of the series differs between compounds; nearly all actives have a fitted effect of over 45% in size
# Conditions: SBE-bla HEK293T viability, CellTiter-Glo luminescence, 5 h; series mostly up to 76.8 µM
# In short: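 Same-well cytotoxicity: CellTiter-Glo added after the 2 hr room-temperature beta-lactamase substrate step, luminescence measured 30 min later; cells had 5 hr of compound at 37 C.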
SMILES,outcome,"activity change, negative = cytotoxicity"
COc1cc2c(cc1OC)CN(C(=O)[C@H](C)N[C@@H](CCc1ccccc1)C(=O)O)[C@H](C(=O)O)C2,inactive,
O=C(Cn1ccnc1[N+](=O)[O-])NCc1ccccc1,inactive,
COC(=O)/C=C\C(=O)O,inactive,
CCCCOC(=O)C(C)O (stereo unspecified),inactive,
N#CCC(=O)NN,inactive,
Cc1cc(C)c(C(=O)O)c(C)c1,inactive,
CCOc1cccc(N)c1,inactive,
O=C(CCCl)NCCc1ccccc1,inactive,
CC(=O)C1C(=O)C=C(C)OC1=O (stereo unspecified),inactive,
CCOc1ccccc1OCC1CNCCO1 (stereo unspecified),inactive,
CC1(C)O[C@H]2CC(=O)OC[C@]23[C@H]2CC[C@@]4(C)[C@H](c5ccoc5)OC(=O)[C@H]5O[C@]54[C@]2(C)C(=O)C[C@@H]13,inactive,
CCO[Si](CC)(OCC)OCC,inactive,
CC(=O)CCc1ccc(OC(C)=O)cc1,inactive,
CCCCCCC1(C)CCC(=O)O1 (stereo unspecified),inactive,
O=C(O)[C@H](O)c1ccccc1,inactive,
C=CC/C=C/C,inactive,
CCC(C)C(=O)OCCc1ccccc1 (stereo unspecified),inactive,
COP(=O)(O)OP(=O)(O)OC,inactive,
O=C(O)c1cc2ccccc2nc1C(=O)O,inactive,

SMILES,outcome,"activity change, negative = cytotoxicity"
COc1cc(/C=C/C(N)=O)cc(OC)c1OC,inactive,
COC(=O)c1cc(Cl)cc(Cl)c1,inactive,
O=C1c2ccccc2C(=O)c2cc(Cl)ccc21,,7.07% [at 6.97 µM]
CO[C@@]1(NC(=O)Cc2cccs2)C(=O)N2C(C(=O)O)=C(COC(N)=O)CS[C@@H]21,inactive,
C[C@H]1[C@@H](c2ccccc2)NC(=O)N1C,inactive,
CC/C=C\CCOC(=O)c1ccccc1O,inactive,
Cc1ccccc1C(N)=O,inactive,
OC1OCCOC1O (stereo unspecified),inactive,
C/C=C(\C)C(C)=O,inactive,
COC(=O)c1ccccc1C(=O)O,inactive,
CC(C)c1ccc(C=O)cc1,inactive,
CCC/C=C(\C=O)CC,inactive,
CSc1cnccn1,inactive,
CCOC(=O)CC1(C)OCC(C)O1 (stereo unspecified),inactive,
CC(=O)CC(=O)OC(C)(C)C,inactive,
Cc1c(NC(=O)c2cccnc2)c(=O)n(-c2ccccc2)n1C,inactive,
c1ccc(-c2nn[nH]n2)cc1,inactive,
CCCCCCCCCCOC(C)=O,inactive,

# From PubChem BioAssay (Tox21)
